Values joined by “and” are separate entries in the source; they are usually repeats but may differ in a detail not shown here. Identical values can stand only once. Results filed as inconclusive are left out. Where a call stands in place of a potency, no number is given. Some structures have more than one record in an assay (separate samples or runs), and their calls can disagree. Active and inactive are the calls of the source. The call rests on the fitted dose curve; in most records, active means well fitted cell-killing curve with a large enough effect in the repeat runs; inconclusive means weak or mixed curves, or effect the other way; inactive means flat fitted curve, though single readings scatter.
assay: qHTS RealTime-Glo MT Cell Viability Assay in HEK293 cells - 24 hour (AID 1224886); settings: RealTime-Glo luminescence; series mostly up to 76.8 µM; activity change, negative = cytotoxicity: at the top concentration; further: nearly all actives have a fitted effect of over 50% in size; on activity change, negative = cytotoxicity: top concentration of the series differs between compounds
Excerpt: National Center for Advancing Translational Sciences [NCATS]
NIH Chemical Genomics Center [NCGC]
U.S. Environmental Protection Agency [EPA]
National Institutes of Environmental Health Sciences [NIEHS]
National Toxicology Program [NTP]
U.S. Food and Drug Administration [FDA]
Measure of cell viability is critical in the cell-base assay. Analysis of cell viability is necessary for the characterization of cell responses to cytotoxic drugs and environmental stress. A RealTime-Glo MT Cell Viability Assay to monitor cell viability in real time of continues cell culture during 40 hours of compound treatment was used to screen Tox21 10K library compounds in Hek293 cells. The RealTime-Glo MT Cell Viability Assay is a nonlytic, homogeneous, bioluminescent method to measure cell viability in real time using a simple, plate-based method. The assay involves adding NanoLuc luciferase and a cell-permeant prosubstrate to cells in culture. Viable cells reduce the proprietary prosubstrate to generate a substrate for NanoLuc luciferase. This substrate diffuses from cells into the surrounding culture medium, where it is rapidly used by the NanoLuc Enzyme to produce a luminescent signal. The signal correlates with the number of viable cells, making the assay well suited for cytotoxicity studies.
Tox21 Assay Protocol Summary:
The mixture of Hek293 cell suspension and reagents were dispensed at 600cells/6 ul/well in 1536-well tissue culture treated black solid bottom plates using a Multidrop dispenser. After the assay plates were incubated at a 37 C/5% CO2 incubator for 5 hours, 23 nL of compounds dissolved in DMSO, positive and negative controls was transferred to the assay plate by a pintool work station. The plates were incubated at 37 C for 40 hours. The luminescence intensity were measured at 0h, 8h, 16h, 24h, 32h and 40h time points using ViewLux plate reader during compound treatment.
Potency means the concentration at half of the fitted maximal effect.

| Compound | Potency | activity change, negative = cytotoxicity |
| --- | --- | --- |
| O=CCc1ccccc1 | inactive |  |
| CC(C)OC=O | inactive |  |
| O=Cc1ccccc1O | inactive |  |
| C=C(C)C1CC=C(C)CC1 (stereo not given) | inactive |  |
| Cc1ccc2c(n1)Oc1ccc(C(C)C(=O)OCC(=O)N(C)C)cc1C2 (stereo not given) |  | -26.6% [at 35.3 µM] (inactive) |
| NC=O | inactive |  |
| NNc1ccc(C(=O)O)cc1 | inactive |  |
| CCCCC(CC)COC(=O)c1ccc(N(C)C)cc1 (stereo not given) | inactive |  |
| C[Si](C)(C)O[Si](C)(C)C | inactive |  |
| CC(C)CC(C)(O)C#CC(C)(O)CC(C)C (stereo not given) | inactive |  |
| Cc1cccc([N+](=O)[O-])c1C | inactive |  |
| CC(=O)C1(C)CC2=C(CCCC2(C)C)CC1C (stereo not given) | inactive |  |
| Nc1ccc(Nc2ccccc2)cc1 | 48.5 µM (active) |  |
| COc1ccc(OC)c(C(O)CNC(=O)CN)c1 (stereo not given) | inactive |  |
| O=P(O)(O)O | inactive |  |
| CCCCC/C=C/C=C/C=O |  | -21.8% (inactive) |
| CCCCC(CC)COP(=O)(OCC(CC)CCCC)OCC(CC)CCCC (stereo not given) | inactive |  |
| CC(C)OC(=O)C(C)(C)Oc1ccc(C(=O)c2ccc(Cl)cc2)cc1 | 19.5 µM (active) and 10.7 µM (active) |  |
| Nc1ccc(Cl)cc1Cl | inactive |  |
| CCOC(=O)C(C#N)=C(c1ccccc1)c1ccccc1 | inactive |  |

| Compound | Potency | activity change, negative = cytotoxicity |
| --- | --- | --- |
| CC1=CC2C3CC(C=C3C)C2C1 (stereo not given) | inactive |  |
| O=C(/C=C/c1ccccc1)OCc1ccccc1 | inactive |  |
| CNCCCC12CCC(c3ccccc31)c1ccccc12 | 49 µM (active) |  |
| Nc1ncn([C@@H]2O[C@H](CO)[C@@H](O)[C@H]2O)c(=O)n1 |  | -6.6% [at 35.3 µM] (inactive) |
| Nc1ccc(S(=O)(=O)Nc2cnc3ccccc3n2)cc1 | inactive |  |
| Cc1c(C(N)=O)cc([N+](=O)[O-])cc1[N+](=O)[O-] | inactive |  |
| CC(C)OB(OC(C)C)OC(C)C | inactive |  |
| Cc1ccc(C)c(O)c1C | inactive |  |
| COc1cccc2c1C(=O)c1c(O)c3c(c(O)c1C2=O)C[C@@](O)(C(=O)CO)C[C@@H]3O[C@H]1C[C@H](N)[C@H](O)[C@H](C)O1 | 155 nM (active) and 301 nM (active) |  |
| c1ccc2c(c1)Oc1ccccc1S2 | inactive |  |
| COC(C)COC(C)COC(C)CO (stereo not given) | inactive |  |
| O=C(c1ccccc1)c1ccccc1O | inactive |  |
| c1ccc2cc(Nc3ccc(Nc4ccc5ccccc5c4)cc3)ccc2c1 | inactive |  |
| O=C(COc1ccc(Cl)cc1)N1CCN(Cc2ccc3c(c2)OCO3)CC1 | 38.9 µM (active) |  |
| Cc1c(OCC(F)(F)F)ccnc1CS(=O)c1nc2ccccc2[nH]1 (stereo not given) | 19.5 µM (active) and 19 µM (active) |  |
| c1ccc(Nc2ccccc2)cc1 | 17.4 µM (active) and inactive |  |
| CCCCOCCOCCOCCO | inactive |  |
| CC1=CCC(C(C)(C)O)CC1 (stereo not given) | inactive |  |
| S=C(NC1CCCCC1)NC1CCCCC1 | 17 µM (active) and 21.9 µM (active) |  |
| OC[C@H]1O[C@@H]2O[C@H]3[C@H](O)[C@@H](O)[C@@H](O[C@H]4[C@H](O)[C@@H](O)[C@@H](O[C@H]5[C@H](O)[C@@H](O)[C@@H](O[C@H]6[C@H](O)[C@@H](O)[C@@H](O[C@H]7[C@H](O)[C@@H](O)[C@@H](O[C@H]8[C@H](O)[C@@H](O)[C@@H](O[C@H]1[C@H](O)[C@H]2O)O[C@@H]8CO)O[C@@H]7CO)O[C@@H]6CO)O[C@@H]5CO)O[C@@H]4CO)O[C@@H]3CO | inactive |  |

Reference: PubChem BioAssay (Tox21)
